The panel holds about 83,000 compounds, 20% with a hit somewhere; the sample as a whole holds those more often.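 Step 1: grow cells in 96-well plates. Step 2: add test compound at a single concentration. Step 3: incubate 48 h. Step 4: record percent growth.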 A number with no mark means an inactive call. Activity calls are given as the source filed them. The calls were made as follows: active = growth percent below 10; inactive = the rest.
system: MDA-MB-468 breast; test: NCI-60 one-dose screen, 48 h (100 = growth as untreated, 0 = no growth, -100 = all killed); conditions: 10 µM unless noted

Compound | growth
Cc1ccc(/C=N/Nc2nc(Nc3ccccc3)nc(-n3nc(C)cc3C)n2)cc1 | 60.9%
O=c1c(CNc2ccc(S(=O)(=O)Nc3nccs3)cc2)coc2ccccc12 | 92.9%
Cc1ccc(C(C)C)c(O)c1NC(=O)OC(C)C | 97.5%
CNC(=O)c1c(I)c(NC(C)=O)c(I)c(C(=O)O)c1I | 102%
COc1ncc(-c2ccc3nccc(C#CCCCCC(=O)NO)c3c2)cc1NS(=O)(=O)c1ccc(F)cc1F | -37.1% (active)
Oc1ccc(CSc2nnc(-c3ccncc3)o2)c2cccnc12 | 11.9%
CCOC(=O)c1c(C)nc2c(c1N)/C(=C/c1ccc[nH]1)C(=O)N2Cc1ccc(C(F)(F)F)cc1 | 58.7%
COc1ccc(/C(=N/O)c2cc(F)c(F)c(OC)c2F)cc1O | 18.4%
COC(=O)CCC/C=C\C[C@H]1C=CC(=O)/C1=C/C[C@@H](O)CCc1cccc(C(F)(F)F)c1 | -14.5% (active)
CCN1C(=O)N(CC)C2C1NN=c1s/c(=C\c3cc4ccccc4[nH]3)c(=O)n12 (stereo not given) | -9.55% (active)
CC1Cc2ccccc2O1 (stereo not given) | 120%
CN(C)CCOc1cccc(NC2=C(Cl)C(=O)C(Nc3cccc(OCCN(C)C)c3)=C(Cl)C2=O)c1 | -47.1% (active)
COC(=O)[C@]12CC[C@@H](C)[C@H](C)[C@@H]1C1=CC[C@@H]3[C@@]4(C)C(c5ncon5)=C[C@@](C)(CO)C4=CC[C@@]3(C)[C@]1(C)CC2 | -28.9% (active)
C#CCOc1ccc(C(Nc2cc(Cl)ccc2Cl)c2nnnn2C2CCCCC2)cc1 (stereo not given) | 88.5%
NC1CCC(Nc2nc(NCc3ccc(-c4ccccc4O)nc3)c3ncn(C4CCCC4)c3n2)CC1 (stereo not given) | -73.7% (active)
C=C[C@H]1CCC/C=C/[C@@H]2C[C@H](O)C[C@H]2[C@H](O)/C=C/C(=O)O1 | -42.7% (active)
CC(=O)Nc1ccc2c(c1)c(NC(C)=O)nn2C(=O)Nc1ccc(Cc2ccccc2)cc1 | 80.1%
O=C(CSc1nc(-c2ccccc2)cc(=O)[nH]1)Nc1nc(-c2ccccc2)cs1 | 96.6%
Cc1cc2c(-c3nc4ccccc4[nH]3)c(O)c(O)cc2c(O)c1-c1c(C)cc2c(-c3nc4ccccc4[nH]3)c(O)c(O)cc2c1O | -18.3% (active)
C[C@@]1(CCC#N)[C@H]2CC[C@@H]3[C@H]4[C@H](C(=O)/C=C/c5cccnc5)CC[C@]4(C#N)CC[C@@]3(C)[C@]2(C)CC[C@H]1C(=O)/C=C/c1cccnc1 | 57.9%

Compound | growth
COc1ccc(-c2nnc(SCC(=O)NC3=NN=C(c4ccccc4)CS3)o2)cc1 | 105%
C=CC1CN2CCC1CC2C(O)c1ccnc2ccc(OC)cc12 (stereo not given) | 102%
C#CC(F)(F)[C@]1(O)CCC2C3CCC4=CC(=O)CCC4=C3[C@@H](c3ccc(N(C)C)cc3)C[C@@]21C (stereo not given in full) | 101%
CC(C)(C)c1[nH]nc2c1C(c1cc3ccccc3[nH]c1=O)Nc1cc(C(=O)OCc3ccccc3)ccc1N2 (stereo not given) | 43.7%
Nc1cccc(C(=O)Nc2ccc3c(O)c(N=Nc4ccc(N=Nc5ccc(S(=O)(=O)O)cc5)cc4)c(S(=O)(=O)O)cc3c2)c1 | 113%
c1nc(N2CCOCC2)c2[nH]ccc2n1 | 108%
Cc1ccc(S(=O)(=O)NCCNc2nccc(-c3c(-c4ccc(O)cc4)nc4sccn34)n2)cc1 | 85.3%
c1cc(CNC23CC4CC(CC(C4)C2)C3)cc(C[N+](Cc2cccc(CNC34CC5CC(CC(C5)C3)C4)c2)(Cc2cccc(CNC34CC5CC(CC(C5)C3)C4)c2)Cc2cccc(CNC34CC5CC(CC(C5)C3)C4)c2)c1 (stereo not given) | -47.1% [42 µM] (active)
O=C1Nc2ccccc2/C1=C/C(=O)c1ccc(N2CCCCC2)cc1 | 80%
O=C(NCCCCNC(=O)OCc1ccc2c(Cl)cc(Cl)c(O)c2n1)OCc1ccc2c(Cl)cc(Cl)c(O)c2n1 | -5.78% (active)
Cc1ccccc1/C=C/C(=O)c1cccc(OCCCOc2cccc(C(=O)/C=C/c3ccccc3C)c2)c1 | 108% [3 µM]
CC(C)CC1NC(=O)C(CCCN)NC(=O)C(C(C)C)NC(=O)C2CCCN2C(=O)C(Cc2ccccc2)NC(=O)C(CC(C)C)NC(=O)C(CCCN)NC(=O)C(C(C)C)NC(=O)C2CCCN2C(=O)C(Cc2ccccc2)NC1=O (stereo not given) | -78.1% (active)
O=P(O)(c1ccccc1)c1ccccc1I | 89.5%
COc1ccc(-c2cc(C(=O)N=Nc3c(O)[nH]c4ccccc34)c3ccccc3n2)cc1OC | 92.3%
COc1cc(OCc2cccc(-c3ccc(C(O)c4nccs4)cc3)c2C)cc(OC)c1CNCCNC(C)=O (stereo not given) | 92.1%
Cn1cc(C2=C(c3cccc4ccccc34)C(=O)NC2=O)c2cc(Br)ccc21 | 87.2%
CCOC(=O)C1CCCN1C(=O)C1(NC(C)=O)CCCC1 (stereo not given) | 98.9%
CCOC(=O)c1sc(-c2ccc(OS(=O)(=O)c3ccccc3[N+](=O)[O-])c(C=O)c2)nc1C | 55.4%
CCCCCCCc1n(Cc2ccc3ccccc3c2)c2ccccc2[n+]1Cc1ccc2ccccc2c1 | -69.6% (active)
O=C(Nc1ccccc1)c1sc(-c2cccc(C(F)(F)F)c2)cc1O | 92.3%
